Assay results published in paper PMC7862700, “An all-to-all approach to the identification of sequence-specific readers for epigenetic DNA modifications on cytosine”.

Columns and labels:
Assay in all cases: DAPPL (digital affinity profiling via proximity ligation, sequencing); 10 mM Tris-HCl pH 7.5, 50 mM NaCl, 1 mM DTT, 4% glycerol, room temperature, 30 min; GST-TFs on glutathione beads, 16-mer random dsDNA library, 0.1% formaldehyde crosslink after washing; high values mean tight binding
FEV = target: T1, FEV (Homo sapiens, UniProt Q99581 1-238); settings: protein: recombinant; tags: N-terminal GST; dsDNA, one strand shown
T1 sequence: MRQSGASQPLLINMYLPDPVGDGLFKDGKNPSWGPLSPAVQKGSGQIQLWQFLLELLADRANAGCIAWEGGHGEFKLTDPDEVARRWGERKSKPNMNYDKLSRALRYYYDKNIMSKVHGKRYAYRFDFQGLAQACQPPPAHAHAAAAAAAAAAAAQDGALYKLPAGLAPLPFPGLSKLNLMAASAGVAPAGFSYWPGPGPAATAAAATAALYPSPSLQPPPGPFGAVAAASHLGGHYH
How it was run: (§1)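 A tag-only sample was pooled with DNA-barcoded human transcription factors that had been expressed in yeast as GST fusions and captured on glutathione beads. The pools were incubated for 30 min at room temperature with 200 nmole of a random double-stranded 16-mer DNA library in Tris/NaCl/DTT/glycerol buffer, then washed, crosslinked with 0.1% formaldehyde, proximity-ligated (BsaI/T4 ligase, 1 h, 37 °C), PCR-amplified and sequenced on an Illumina NextSeq500. Binding signal is each hexamer's read frequency for a factor divided by its frequency for the tag-only sample.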

ETV5 = ETV5 (Homo sapiens, UniProt P41161 1-510); settings: protein: recombinant; tags: N-terminal GST; dsDNA, one strand shown
Chain of ETV5 (P41161 whole entry): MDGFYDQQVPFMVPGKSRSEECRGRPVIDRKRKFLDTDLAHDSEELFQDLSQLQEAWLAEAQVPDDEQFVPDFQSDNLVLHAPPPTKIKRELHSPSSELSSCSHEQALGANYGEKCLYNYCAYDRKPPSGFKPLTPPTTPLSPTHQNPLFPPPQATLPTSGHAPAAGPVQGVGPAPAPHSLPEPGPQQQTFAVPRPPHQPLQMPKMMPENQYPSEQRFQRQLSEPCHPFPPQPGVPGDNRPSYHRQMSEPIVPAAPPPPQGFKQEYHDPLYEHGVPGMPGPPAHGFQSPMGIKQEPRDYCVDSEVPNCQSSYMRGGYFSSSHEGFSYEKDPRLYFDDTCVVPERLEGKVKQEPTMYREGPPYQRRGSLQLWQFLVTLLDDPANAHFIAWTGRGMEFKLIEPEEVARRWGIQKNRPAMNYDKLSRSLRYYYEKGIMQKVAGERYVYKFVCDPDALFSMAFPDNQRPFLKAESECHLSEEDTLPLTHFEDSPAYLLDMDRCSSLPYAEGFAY
How it was run: as §1

HSF1 = HSF1 (Homo sapiens, UniProt Q00613 1-529); settings: protein: recombinant; tags: N-terminal GST; chain copies: 3; dsDNA, one strand shown
Chain of HSF1 (Q00613 whole entry): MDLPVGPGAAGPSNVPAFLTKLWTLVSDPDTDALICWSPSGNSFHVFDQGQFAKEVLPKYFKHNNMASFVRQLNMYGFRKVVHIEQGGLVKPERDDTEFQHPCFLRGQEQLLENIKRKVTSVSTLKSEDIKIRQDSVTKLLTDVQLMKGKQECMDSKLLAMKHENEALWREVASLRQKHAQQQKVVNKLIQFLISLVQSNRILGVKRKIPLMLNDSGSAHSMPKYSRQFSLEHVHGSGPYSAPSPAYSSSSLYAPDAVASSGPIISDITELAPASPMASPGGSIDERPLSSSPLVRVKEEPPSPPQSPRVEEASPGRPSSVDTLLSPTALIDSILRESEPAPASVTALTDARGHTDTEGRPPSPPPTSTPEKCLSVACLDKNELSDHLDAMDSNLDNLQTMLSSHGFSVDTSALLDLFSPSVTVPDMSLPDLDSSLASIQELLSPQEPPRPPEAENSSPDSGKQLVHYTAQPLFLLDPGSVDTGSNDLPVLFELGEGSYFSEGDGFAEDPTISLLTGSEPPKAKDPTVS
How it was run: as §1

SPIC = target: T2, SPIC (Homo sapiens, UniProt Q8N5J4 1-248); settings: protein: recombinant; tags: N-terminal GST; dsDNA, one strand shown
T2 sequence: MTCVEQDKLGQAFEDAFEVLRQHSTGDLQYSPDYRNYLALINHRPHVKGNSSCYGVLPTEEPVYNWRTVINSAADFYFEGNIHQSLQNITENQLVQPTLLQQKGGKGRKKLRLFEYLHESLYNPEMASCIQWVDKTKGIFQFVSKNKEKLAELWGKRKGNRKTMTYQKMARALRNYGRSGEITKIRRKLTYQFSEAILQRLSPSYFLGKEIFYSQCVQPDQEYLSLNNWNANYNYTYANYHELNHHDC
How it was run: as §1

ELF4 = ELF4 (Homo sapiens, UniProt Q99607 1-663); settings: protein: recombinant; tags: N-terminal GST; dsDNA, one strand shown
Chain of ELF4 (Q99607 whole entry): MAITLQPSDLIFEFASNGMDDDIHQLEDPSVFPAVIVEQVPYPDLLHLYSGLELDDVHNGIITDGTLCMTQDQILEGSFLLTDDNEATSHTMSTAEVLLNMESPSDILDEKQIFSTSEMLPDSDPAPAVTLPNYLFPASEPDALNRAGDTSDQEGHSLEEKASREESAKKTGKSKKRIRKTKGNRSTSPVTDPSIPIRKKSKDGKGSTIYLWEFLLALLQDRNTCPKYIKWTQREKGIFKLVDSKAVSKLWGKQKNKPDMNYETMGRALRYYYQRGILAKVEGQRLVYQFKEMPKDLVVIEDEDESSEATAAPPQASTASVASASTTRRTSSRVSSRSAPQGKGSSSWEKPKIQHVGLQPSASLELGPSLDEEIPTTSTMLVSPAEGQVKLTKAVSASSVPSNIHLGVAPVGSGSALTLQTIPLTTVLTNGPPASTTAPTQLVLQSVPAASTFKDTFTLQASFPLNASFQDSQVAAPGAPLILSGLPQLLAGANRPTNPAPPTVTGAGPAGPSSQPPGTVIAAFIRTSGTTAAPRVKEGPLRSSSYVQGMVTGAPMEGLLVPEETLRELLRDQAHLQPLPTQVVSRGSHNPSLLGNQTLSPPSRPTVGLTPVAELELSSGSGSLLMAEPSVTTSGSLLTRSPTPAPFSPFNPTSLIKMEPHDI
How it was run: as §1

ELK4 = target: T3, ELK4 (Homo sapiens, UniProt P28324-2 1-405); settings: protein: recombinant; tags: N-terminal GST; dsDNA, one strand shown
T3 sequence: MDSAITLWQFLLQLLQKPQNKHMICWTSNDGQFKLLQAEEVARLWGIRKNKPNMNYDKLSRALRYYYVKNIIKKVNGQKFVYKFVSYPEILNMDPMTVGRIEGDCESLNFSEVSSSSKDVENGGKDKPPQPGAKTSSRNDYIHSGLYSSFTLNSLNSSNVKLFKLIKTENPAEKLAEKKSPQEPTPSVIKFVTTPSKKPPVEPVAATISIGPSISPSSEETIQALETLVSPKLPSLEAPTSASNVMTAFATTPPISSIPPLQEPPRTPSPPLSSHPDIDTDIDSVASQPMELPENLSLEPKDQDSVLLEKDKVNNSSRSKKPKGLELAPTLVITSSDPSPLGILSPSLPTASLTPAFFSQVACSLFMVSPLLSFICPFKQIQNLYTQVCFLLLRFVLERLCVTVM
How it was run: as §1

ETV2 = target: T4, ETV2 (Homo sapiens, UniProt O00321 1-342); settings: protein: recombinant; tags: N-terminal GST; dsDNA, one strand shown
T4 sequence: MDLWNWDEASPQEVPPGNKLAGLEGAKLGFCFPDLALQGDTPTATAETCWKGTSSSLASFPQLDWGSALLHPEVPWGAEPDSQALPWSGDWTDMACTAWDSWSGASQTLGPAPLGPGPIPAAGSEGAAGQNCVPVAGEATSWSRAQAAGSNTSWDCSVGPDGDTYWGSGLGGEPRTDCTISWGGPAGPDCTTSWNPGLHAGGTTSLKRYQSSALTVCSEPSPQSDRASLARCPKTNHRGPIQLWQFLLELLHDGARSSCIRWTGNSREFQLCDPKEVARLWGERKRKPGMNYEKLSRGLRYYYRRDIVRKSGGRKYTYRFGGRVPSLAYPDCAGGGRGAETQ
How it was run: as §1

ELF3 = target: T5, ELF3 (Homo sapiens, UniProt P78545 1-371); settings: protein: recombinant; tags: N-terminal GST; dsDNA, one strand shown
T5 sequence: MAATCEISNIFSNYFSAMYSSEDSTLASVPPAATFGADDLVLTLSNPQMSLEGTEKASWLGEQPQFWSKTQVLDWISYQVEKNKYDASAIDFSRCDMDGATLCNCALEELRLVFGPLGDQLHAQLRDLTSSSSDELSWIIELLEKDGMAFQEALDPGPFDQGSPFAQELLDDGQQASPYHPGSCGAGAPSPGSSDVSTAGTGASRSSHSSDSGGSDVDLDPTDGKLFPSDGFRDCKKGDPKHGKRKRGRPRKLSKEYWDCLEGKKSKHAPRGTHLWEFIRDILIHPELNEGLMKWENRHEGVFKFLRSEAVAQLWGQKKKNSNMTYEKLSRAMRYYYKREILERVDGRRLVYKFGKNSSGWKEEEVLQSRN
How it was run: as §1

CRX = CRX (Homo sapiens, UniProt O43186 1-299); settings: protein: recombinant; tags: N-terminal GST; dsDNA, one strand shown
Chain of CRX (O43186 whole entry): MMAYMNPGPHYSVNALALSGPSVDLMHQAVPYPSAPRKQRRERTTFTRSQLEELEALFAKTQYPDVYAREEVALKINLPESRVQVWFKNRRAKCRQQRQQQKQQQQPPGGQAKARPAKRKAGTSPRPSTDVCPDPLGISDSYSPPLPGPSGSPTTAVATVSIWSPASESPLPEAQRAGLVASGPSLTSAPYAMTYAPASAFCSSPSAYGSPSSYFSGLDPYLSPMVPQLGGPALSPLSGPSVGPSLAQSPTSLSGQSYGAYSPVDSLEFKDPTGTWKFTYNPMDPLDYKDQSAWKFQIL
How it was run: as §1

ETV1 = ETV1 (Homo sapiens, UniProt P50549 1-477); settings: protein: recombinant; tags: N-terminal GST; dsDNA, one strand shown
Chain of ETV1 (P50549 whole entry): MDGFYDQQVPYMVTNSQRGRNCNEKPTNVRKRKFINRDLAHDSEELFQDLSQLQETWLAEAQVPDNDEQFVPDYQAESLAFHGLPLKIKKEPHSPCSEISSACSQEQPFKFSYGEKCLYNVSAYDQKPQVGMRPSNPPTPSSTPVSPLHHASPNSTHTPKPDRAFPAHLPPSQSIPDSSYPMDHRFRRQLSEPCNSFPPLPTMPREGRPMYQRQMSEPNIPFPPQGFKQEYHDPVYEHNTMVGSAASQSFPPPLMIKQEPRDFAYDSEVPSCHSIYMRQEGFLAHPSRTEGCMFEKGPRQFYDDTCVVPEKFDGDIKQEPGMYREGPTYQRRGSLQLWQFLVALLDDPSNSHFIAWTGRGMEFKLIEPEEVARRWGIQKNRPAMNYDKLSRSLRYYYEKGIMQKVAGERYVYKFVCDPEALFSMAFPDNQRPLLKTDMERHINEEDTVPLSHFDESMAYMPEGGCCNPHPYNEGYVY
How it was run: as §1

ERF = target: T6, ERF (Homo sapiens, UniProt P50548 1-548); settings: protein: recombinant; tags: N-terminal GST; dsDNA, one strand shown
T6 sequence: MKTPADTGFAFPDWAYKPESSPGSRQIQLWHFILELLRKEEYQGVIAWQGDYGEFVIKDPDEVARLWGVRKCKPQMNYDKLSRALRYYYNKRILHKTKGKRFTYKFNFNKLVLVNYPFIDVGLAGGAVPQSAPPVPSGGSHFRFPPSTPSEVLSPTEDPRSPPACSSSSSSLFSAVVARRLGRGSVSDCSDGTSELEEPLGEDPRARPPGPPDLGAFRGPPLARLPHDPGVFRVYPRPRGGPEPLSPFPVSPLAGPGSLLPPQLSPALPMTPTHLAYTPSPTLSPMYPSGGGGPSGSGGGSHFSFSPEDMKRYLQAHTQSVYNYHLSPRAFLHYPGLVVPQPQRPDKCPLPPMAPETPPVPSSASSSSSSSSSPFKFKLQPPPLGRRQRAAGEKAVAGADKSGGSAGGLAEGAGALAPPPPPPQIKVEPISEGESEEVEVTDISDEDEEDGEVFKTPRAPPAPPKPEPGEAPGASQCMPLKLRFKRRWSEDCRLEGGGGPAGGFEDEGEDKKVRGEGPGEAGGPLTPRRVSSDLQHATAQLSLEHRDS
How it was run: as §1

ETV3L = target: T7, ETV3L (Homo sapiens, UniProt Q6ZN32 1-361); settings: protein: recombinant; tags: N-terminal GST; dsDNA, one strand shown
T7 sequence: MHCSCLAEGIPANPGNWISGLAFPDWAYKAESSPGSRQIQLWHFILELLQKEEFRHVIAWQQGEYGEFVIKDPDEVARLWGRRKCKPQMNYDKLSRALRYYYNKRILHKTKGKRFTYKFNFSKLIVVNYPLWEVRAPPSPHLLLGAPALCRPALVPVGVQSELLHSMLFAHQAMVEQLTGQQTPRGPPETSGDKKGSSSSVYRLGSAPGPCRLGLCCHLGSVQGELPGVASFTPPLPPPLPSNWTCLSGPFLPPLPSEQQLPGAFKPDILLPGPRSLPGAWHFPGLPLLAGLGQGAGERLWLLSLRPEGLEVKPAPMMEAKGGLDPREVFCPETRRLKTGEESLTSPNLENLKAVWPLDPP
How it was run: as §1

ETS2 = target: T8, ETS2 (Homo sapiens, UniProt P15036 1-469); settings: protein: recombinant; tags: N-terminal GST; dsDNA, one strand shown
T8 sequence: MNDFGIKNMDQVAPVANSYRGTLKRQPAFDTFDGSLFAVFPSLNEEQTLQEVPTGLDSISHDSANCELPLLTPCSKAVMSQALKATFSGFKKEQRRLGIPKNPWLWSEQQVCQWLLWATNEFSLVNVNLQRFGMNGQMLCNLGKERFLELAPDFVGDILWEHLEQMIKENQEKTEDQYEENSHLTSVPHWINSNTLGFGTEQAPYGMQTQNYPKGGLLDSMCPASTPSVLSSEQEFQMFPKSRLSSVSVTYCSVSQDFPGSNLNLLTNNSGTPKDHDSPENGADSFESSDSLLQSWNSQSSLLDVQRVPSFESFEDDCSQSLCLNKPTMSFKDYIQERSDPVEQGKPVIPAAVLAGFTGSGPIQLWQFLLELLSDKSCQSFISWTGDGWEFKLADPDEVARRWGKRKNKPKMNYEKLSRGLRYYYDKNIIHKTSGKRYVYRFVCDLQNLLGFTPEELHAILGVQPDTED
How it was run: as §1

SPDEF = target: T9, SPDEF (Homo sapiens, UniProt O95238 1-335); settings: protein: recombinant; tags: N-terminal GST; dsDNA, one strand shown
T9 sequence: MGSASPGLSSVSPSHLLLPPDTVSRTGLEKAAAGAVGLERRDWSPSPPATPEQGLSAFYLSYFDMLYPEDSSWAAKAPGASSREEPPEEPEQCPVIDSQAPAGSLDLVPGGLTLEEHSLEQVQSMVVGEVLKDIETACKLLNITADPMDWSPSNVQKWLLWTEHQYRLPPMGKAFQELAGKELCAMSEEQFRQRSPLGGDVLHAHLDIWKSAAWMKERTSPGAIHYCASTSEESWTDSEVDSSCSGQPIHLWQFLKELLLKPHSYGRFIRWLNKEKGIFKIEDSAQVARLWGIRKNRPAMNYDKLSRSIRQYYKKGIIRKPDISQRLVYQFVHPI
How it was run: as §1

ETV7 = target: T10, ETV7 (Homo sapiens, UniProt Q9Y603 1-341); settings: protein: recombinant; tags: N-terminal GST; dsDNA, one strand shown
T10 sequence: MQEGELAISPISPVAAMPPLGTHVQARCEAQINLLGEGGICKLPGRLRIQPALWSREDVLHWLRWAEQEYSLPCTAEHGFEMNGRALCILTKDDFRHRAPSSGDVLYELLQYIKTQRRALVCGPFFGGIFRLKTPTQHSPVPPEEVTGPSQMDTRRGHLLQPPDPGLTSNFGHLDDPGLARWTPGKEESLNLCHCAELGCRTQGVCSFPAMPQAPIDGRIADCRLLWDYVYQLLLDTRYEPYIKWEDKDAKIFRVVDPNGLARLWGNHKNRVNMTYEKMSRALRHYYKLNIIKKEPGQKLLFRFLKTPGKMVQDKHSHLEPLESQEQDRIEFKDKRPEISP
How it was run: as §1

ELF5 = target: T11, ELF5 (Homo sapiens, UniProt Q9UKW6-2 1-255); settings: protein: recombinant; tags: N-terminal GST; dsDNA, one strand shown
T11 sequence: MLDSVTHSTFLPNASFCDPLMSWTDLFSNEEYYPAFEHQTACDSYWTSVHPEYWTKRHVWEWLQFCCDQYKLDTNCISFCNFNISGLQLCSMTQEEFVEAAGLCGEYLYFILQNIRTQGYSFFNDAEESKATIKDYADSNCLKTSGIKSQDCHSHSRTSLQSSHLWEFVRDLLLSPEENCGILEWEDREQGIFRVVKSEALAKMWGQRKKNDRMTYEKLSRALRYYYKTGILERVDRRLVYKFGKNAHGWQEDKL
How it was run: as §1

ETV3 = target: T12, ETV3 (Homo sapiens, UniProt P41162-2 1-143); settings: protein: recombinant; tags: N-terminal GST; dsDNA, one strand shown
T12 sequence: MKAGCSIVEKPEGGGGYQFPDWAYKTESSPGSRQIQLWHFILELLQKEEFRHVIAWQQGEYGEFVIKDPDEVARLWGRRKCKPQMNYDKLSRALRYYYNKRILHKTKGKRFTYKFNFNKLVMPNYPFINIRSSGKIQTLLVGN
How it was run: as §1

ETV6 = ETV6 (Homo sapiens, UniProt P41212 1-452); settings: protein: recombinant; tags: N-terminal GST; dsDNA, one strand shown
Chain of ETV6 (P41212 whole entry): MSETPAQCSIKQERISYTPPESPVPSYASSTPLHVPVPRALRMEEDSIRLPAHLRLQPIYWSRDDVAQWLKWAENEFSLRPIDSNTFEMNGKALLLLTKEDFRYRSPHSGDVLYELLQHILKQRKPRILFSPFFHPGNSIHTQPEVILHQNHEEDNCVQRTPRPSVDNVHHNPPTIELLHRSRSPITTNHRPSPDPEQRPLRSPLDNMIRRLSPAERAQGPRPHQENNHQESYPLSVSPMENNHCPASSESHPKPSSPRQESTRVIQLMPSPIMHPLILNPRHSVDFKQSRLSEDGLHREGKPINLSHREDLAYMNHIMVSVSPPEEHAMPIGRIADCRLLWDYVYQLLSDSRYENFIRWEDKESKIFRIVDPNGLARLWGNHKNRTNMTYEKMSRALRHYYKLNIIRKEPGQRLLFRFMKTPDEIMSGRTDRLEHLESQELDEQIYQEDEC
How it was run: as §1

## GTTACT
FEV
  binding signal: 1.17 fold enrichment (6-mer frequency, TF over GST control)
ETV5
  binding signal: 1.28 fold enrichment (6-mer frequency, TF over GST control)
HSF1
  binding signal: 1.03 fold enrichment (6-mer frequency, TF over GST control)
SPIC
  binding signal: 1.31 fold enrichment (6-mer frequency, TF over GST control)
ELF4
  binding signal: 1.18 fold enrichment (6-mer frequency, TF over GST control)
ELK4
  binding signal: 1.09 fold enrichment (6-mer frequency, TF over GST control)
ETV2
  binding signal: 1.19 fold enrichment (6-mer frequency, TF over GST control)
ELF3
  binding signal: 1.4 fold enrichment (6-mer frequency, TF over GST control)
CRX
  binding signal: 1.03 fold enrichment (6-mer frequency, TF over GST control)
ETV1
  binding signal: 1.17 fold enrichment (6-mer frequency, TF over GST control)
ERF
  binding signal: 1.24 fold enrichment (6-mer frequency, TF over GST control)
ETV3L
  binding signal: 1.1 fold enrichment (6-mer frequency, TF over GST control)
ETS2
  binding signal: 1.21 fold enrichment (6-mer frequency, TF over GST control)
SPDEF
  binding signal: 1.18 fold enrichment (6-mer frequency, TF over GST control)
ETV7
  binding signal: 1.25 fold enrichment (6-mer frequency, TF over GST control)
ELF5
  binding signal: 1.17 fold enrichment (6-mer frequency, TF over GST control)
ETV3
  binding signal: 1.28 fold enrichment (6-mer frequency, TF over GST control)
ETV6
  binding signal: 1.21 fold enrichment (6-mer frequency, TF over GST control)
